Source: PubChem BioAssay (NCI)
About 83,000 compounds went through this panel and 20% of them were active in at least one assay; those are over-represented in the sample as a whole.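 A percent growth of 40 corresponds to 60% growth inhibition; 0 means no net growth; -100 means all cells died. Active threshold: below 10.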 Values without a mark were called inactive. Calls of active or inactive are those of the source.

tested on: UO-31 renal; experiment: NCI-60 one-dose screen, 48 h (100 = growth as untreated, 0 = no growth, -100 = all killed); conditions: 10 µM unless noted

Going from `COc1nc(OC)nc(-c2cc(C(=O)c3ccc(Br)cc3)n3cc(C)cc(C)c23)n1` to `COc1ccc2c(c1)/C(=C1/S/C(=N/c3nnc(C)s3)NC1=O)C(=O)N2Cc1ccc(Br)cc1`, the growth falls from 71% to 42.6%.

First: Brc1c(-c2ccncc2)nc2n1CCS2
Second: O=C(O)c1ccc(-c2nn(-c3ccc(C(=O)O)cc3)cc2CNc2ccc(Br)cc2)cc1
The growth of the first is higher: 94.5% for the first, 87.7% for the second.

Going from `CC(=O)/C(=C\c1c(-c2ccccc2)[nH]c2ccccc12)S(=O)(=O)c1ccccc1` to `O=C(N/N=C/c1coc2ccccc2c1=O)c1cc2oc(-c3ccccc3)cc2[nH]1`, the growth rises from 14% to 86.2%.

Going from `COc1ccc(/C=N/c2cc(C(C)(C)C)nn2-c2ccccc2)cc1` to `COc1ccc(/C=C2\SC(=O)N(Cc3cc(=O)oc4ccc(OC)cc34)C2=O)cc1`, the growth falls from 94.5% to 70.6%.

First: CCC1(CC)C(OC)NC(Br)=C(C#N)C1(C#N)C(N)=O (centres undefined)
Second: CCOC(=O)C1C(=O)C(=O)N(C(C)C)C1C(=O)OCC (centres undefined)
The growth of the first is lower: 85.2% for the first, 86.2% for the second.

Going from `COc1ccc(CN2C(=O)/C(=C\C(=O)c3ccc(OCCN4CCCC4)cc3)c3ccccc32)cc1` to `CCC(CCCN1C(=O)c2ccccc2C1=O)Nc1cc(OC)cc2cccnc12` (centres undefined), the growth rises from 56.5% to 94.8%.

Compared with `c1cc(C2CCCCC2)ccc1OCCCCCCN1CCNCC1`, `COc1cc(CNC(=O)CCCC/C=C/C(C)C)ccc1OCc1nnc(Nc2ccccc2F)o1` is lower in growth: 56.6% for the first, 52.8% for the second.

First: COc1cc(/C=C/C(=O)/C=C(/C=C/c2ccc(OC(C)=O)c(OC)c2)OB(F)F)ccc1OC(C)=O
Second: COc1cc2c(cc1OC)C(Cc1cc(OC)c(OC)cc1[N+](=O)[O-])=NCC2
The growth of the first is lower: 47% for the first, 66.9% for the second.

Compared with `Cc1c([C@H](C(Cl)Cl)[C@H](O)[C@H]2C[C@H](C)C(=O)O2)ccc2c1C(=O)[C@H]1[C@H]2C[C@@H](Br)[C@@]23O[C@@H](CO[C@H]2O)CC13C` (some centres undefined), `COc1cc([C@@H]2c3cc4c(cc3[C@H](O)[C@H]3COC[C@@H]23)OCO4)cc(OC)c1OC` is lower in growth: 56.2% for the first, 53.9% for the second.

First: O=C1/C(=N\c2cc(=O)[nH]n2S(=O)(=O)c2ccccc2)Nc2ccccc21
Second: O=c1c(N=Nc2nccs2)c(-c2ccccc2)[nH]n1-c1nc(-c2ccccc2)cs1
The growth of the first is higher: 70.8% for the first, 36.4% for the second.

Compared with `CC(C)(C)C(=O)OCOP(=O)(OCOC(=O)C(C)(C)C)C1CC(O)N(O)C1=O` (centres undefined), `CC1(C)CC(=O)C2=C(C1)Oc1nc(N)c(C#N)c(N)c1C2c1ccc(F)cc1` (centres undefined) is higher in growth: 18.6% for the first, 181% for the second.

Going from `O=C1c2cc([N+](=O)[O-])ccc2-c2cc(Cl)c(NC(=O)C(F)(F)F)cc21` to `Nc1nc2c(c3ncncc13)C(c1cccc(C(F)(F)F)c1)Cc1ncncc1-2` (centres undefined), the growth falls from 93.2% to 51%.

Compared with `O=C(Nc1ccccc1)Nc1ccc(Nc2ncnc3sc4c(c23)CCCC4)cc1`, `O=S(=O)(Cc1cccc2c(CS(=O)(=O)c3ccc(Cl)cc3)cccc12)c1ccc(Cl)cc1` is higher in growth: 71.6% for the first, 106% for the second.

First: Cn1cnc2nc[nH]c2c1=S
Second: C=CCN(C)C
The growth of the first is lower: 71.2% for the first, 93.3% for the second.

With `CCC(C)C1NC(=O)C(CC(C)C)NC(=O)C(C)NC(=O)C(C(C)C)NC(=O)C(CCCCN)NC(=O)C(CC(C)C)NC(=O)C(C(C)C)NC(=O)[C@H](C)NC(=O)C(C(C)CC)NC(=O)C(CCCN=C(N)N)NC(=O)C(CCCCN)NC(=O)C(CCCN=C(N)N)NC(=O)C(CCCCN)NC(=O)C([C@H](C)CC)NC(=O)C(CCCCN)NC1=O` (some centres undefined) the growth was 21.8%.

In the case of `CC(=O)OCC(=O)[C@@]1(O)[C@H](C)C[C@H]2[C@@H]3C=C(C)C4=Cc5c(cnn5-c5ccc(F)cc5)C[C@]4(C)[C@H]3[C@@H](O)C[C@@]21C`, the growth is reported as 3.92% (active).
In the case of `N=C(N)c1ccc(-c2ccc(-c3ccc(Cl)cc3)s2)s1`, the growth is reported as -87.5% (active).
For `O=Nc1c(-c2c(O)[nH]c3cc(Br)ccc23)[nH]c2ccccc12`, the growth was -28.9% (active).
In the case of `COc1ccc(CNCCCN2C(=O)c3ccc4c5c(ccc(c35)C2=O)C(=O)N(CCCNCc2ccc(OC)c(OC)c2OC)C4=O)c(OC)c1OC`, the growth is reported as -91.5% (active).
In the case of `Cc1ccc(C(=O)Nc2ccc(CN3CCN(C)CC3)c(C(F)(F)F)c2)cc1C#Cc1cncc2ncccc12`, the growth is reported as -96.3% (active).
